Among all 300,000 compounds or so, about 2,700 (0.9%) were called active.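 How the source made its calls: active means mean inhibition of at least 30% with at least half of replicates also reaching 30%; inconclusive means no clear call, values can overlap the other calls; inactive means the rest.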 For the sample, actives were picked, then their nearest neighbours and some compounds at random.

This experiment deals with Golgi-associated PDZ and coiled-coil motif-containing protein (Homo sapiens) (UniProt Q9HD26). In words: blockade of CAL PDZ-reporter peptide interaction – biochemical, fluorescence polarization, untagged CAL PDZ, HTS, primary screen (AID 602252).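 Further: 0% = DMSO neutral control and 100% = excess unlabeled competitor peptide PRC23.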 The note with it: purified CAL PDZ, TMR-peptide fluorescence polarization, 1 h; at 24.9 µM; stronger effect = higher value.
Consider `CCOc1ccc(NC(=O)CN(C)CC(=O)Nc2cccc(Cl)c2C)cc1OCC`, for which the inhibition was -7.09% (inactive). Under `Cc1cccc(OCC(=O)Nc2ccc(C(=O)O)cc2NC(=O)COc2cccc(C)c2)c1` stands -0.14% (inactive); under `Cc1ccc(CNC(=O)C(=O)c2cn(CC(=O)N3CCOCC3)c3ccccc23)cc1`, -3.01% (inactive); under `CCOC(=O)c1sc2nc(CSCC(=O)OCc3ccc(C(=O)OC)o3)[nH]c(=O)c2c1C`, -1.2% (inactive). Under `COc1ccc(-c2c(-c3cc(OC)cc(OC)c3)n(C)c3ccc(-c4ccn[nH]4)cc23)cc1` stands -3.15% (inactive); under `O=C1C(Cl)=C(Oc2ccccc2)C(=O)c2ccccc21`, 6.75% (inactive); under `CSCCC(NS(=O)(=O)c1ccc(C)cc1)C(=O)N(C)CC(=O)Nc1ccccc1Br` (stereo not drawn), 0.255% (inactive). Under `COc1ccc(CN2C(CC(=O)Nc3cccnc3)c3ccc(C(F)(F)F)cc3S2(=O)=O)cc1` (stereo not drawn) stands -6.01% (inactive). As for `O=C(O)CN(Cc1ccco1)S(=O)(=O)c1ccc(F)cc1`, the inhibition is 41.2% (active).

`COc1ccc(CNC(=O)C[C@H]2C[C@H](C(=O)N3CCOCC3)[C@@]3(CCC4CCCC4)c4[nH]c5ccc(Cl)cc5c4CCN3C2=O)cc1OC`: the inhibition was -0.587% (inactive).

Consider `COc1ccccc1CC(NC(C)=O)C(=O)NC1CCN(C(=O)Nc2ccccc2Cl)CC1` (stereo not drawn), for which the inhibition is 78.3% (active). As to `Cc1cccn2c(=O)c(/C=C(\C#N)S(=O)(=O)c3ccc(Cl)cc3)c(N3CCC(C(N)=O)CC3)nc12`, the inhibition is 3.73% (inactive). Under `O=C(COC(=O)C12CC3CC(CC(O)(C3)C1)C2)NC12CC3CC(CC(C3)C1)C2` stands -5.51% (inactive). Under `COc1cc2c(cc1OC)C(Cc1cc(OC)c(OC)cc1[N+](=O)[O-])=NCC2` stands -3.58% (inactive). Under `Cc1cnc(NC(=O)CSc2c(Cl)cccc2Cl)s1` stands -4.72% (inactive).

On to `CCCCNC(=O)c1ccc(-n2c(=S)[nH]c3ccccc3c2=O)cc1`, for which the inhibition is 41.5% (active). On to `CC(=O)Nc1ccc(NC(=O)COc2ccc(-c3ccccc3)cc2)cc1`, for which the inhibition was -4.37% (inactive).

Turning to `Cc1cc(OCCCC(=O)Nc2cc(S(=O)(=O)N3CCOCC3)ccc2N2CCOCC2)ccc1Cl`, the inhibition is -3.89% (inactive). Under `O=C1CN(C(=O)COC(=O)/C=C/c2ccc(F)cc2)c2ccccc2N1` stands -2.46% (inactive). Under `CCN(CC)S(=O)(=O)c1cccc(NC(=O)c2ccc(S(=O)(=O)N3CCCC3)cc2)c1` stands -1.26% (inactive); under `COc1ccccc1-c1nc(C#N)c(N2CCC(C(N)=O)CC2)o1`, -2.05% (inactive); under `CC(C)(C)NS(=O)(=O)NC(=O)C1=C(N2CCCC2)COC1=O`, -3.4% (inactive). Turning to `CN(c1ccccc1)S(=O)(=O)c1cc(C(=O)N2CCN(c3ncccn3)CC2)ccc1Cl`, the inhibition was -2.36% (inactive). In the case of `Cc1cc(-c2nnc(SCC(=O)Nc3ccc(S(N)(=O)=O)cc3)n2N)n[nH]1`, the inhibition was 2.84% (inactive). Under `OC(c1nc2ccc(F)cc2[nH]1)C(O)c1nc2ccc(F)cc2[nH]1` (stereo not drawn) stands 37% (active). On to `O=C(OCC(=O)N1CCN(C(=O)c2ccco2)CC1)c1c(Cl)cccc1Cl`, for which the inhibition was -0.558% (inactive). Turning to `CCC(=O)N1CCc2cc(Br)c(S(=O)(=O)NCCN3CCCCC3CC)cc21` (stereo not drawn), the inhibition is -29.4% (inactive).

In the case of `Cc1ccc(C(=O)NCC(c2cccs2)N(C)C)cc1S(=O)(=O)N1CCOCC1` (stereo not drawn), the inhibition is 47.1% (active).

As to `CC1CCCCC12NC(=O)N(CC(=O)OCc1c(F)cccc1Cl)C2=O` (stereo not drawn), the inhibition was -9.25% (inactive).

For the compound `CCC(=O)Nc1ccc2c(c1)nc(CCN1CCN(c3ccccn3)CC1)n2C`, the inhibition was -15.1% (inactive). Under `Cc1c(C(N)=O)sc2ncn(CCOc3ccccc3)c(=O)c12` stands 40.6% (active).

On to `CN(C(=O)c1cccc(NC(=O)Cc2ccc(NC(=O)C3CCN(C(=O)C4CCCCC4)CC3)cc2)c1)C1CCC1`, for which the inhibition is -2.99% (inactive). Under `COCc1nnc(NC(=O)CS(=O)(=O)Cc2ccccc2)s1` stands -3.64% (inactive); under `O=[N+]([O-])c1ccc(C=NN=Cc2ccc([N+](=O)[O-])cc2)cc1`, 76.3% (active). Under `CC(=O)OCC1(O)CC23CCC4c5ccoc5CCC4(C)C2CCC1C3` (stereo not drawn) stands -3.61% (inactive).

`FC(F)(F)c1ccc(-c2cccc3c2C2CC3CCN2Cc2ccccc2)cc1` (stereo not drawn): the inhibition was -2.76% (inactive). Under `COc1ccc(/C=C2/CCCc3ccccc3C2=O)cc1` stands 1.76% (inactive); under `CC(C)(C)OC(=O)N(Cc1ccccc1)Cc1ccc(OCc2cccc(NC(=O)c3ccccc3)c2)cc1`, -1.04% (inactive); under `O=C1c2oc3ccccc3c(=O)c2C(c2cccc(O)c2)N1c1ccccn1` (stereo not drawn), -1.77% (inactive). Take `CCN(C[C@H]1N[C@@](CC)(C(=O)OC)[C@H]2C(=O)N(Cc3ccccc3)C(=O)[C@@H]12)S(=O)(=O)c1ccc(C(F)(F)F)cc1`: the inhibition is -1.59% (inactive). Take `CN(CCc1ccccc1)C(=O)c1cccc(NC(=O)Cc2cccc(NC(=O)C3CCCN(C(=O)C4CCC4)C3)c2)c1` (stereo not drawn): the inhibition was -1.08% (inactive). Under `O=C(O)c1cnn2c(C(F)(F)F)cc(-c3ccccc3)nc12` stands 0.025% (inactive). `CCCn1c(=O)c(C(=O)Nc2cc(C)ccn2)c(O)c2ccccc21`: the inhibition was -3.7% (inactive). Under `Cc1ccc(C(=O)N2CCN(C(=O)N3CCOCC3)CC2)cc1` stands -4.62% (inactive). Under `Cc1ccccc1NC(=O)CCOc1ccccc1` stands -3.86% (inactive); under `Cc1c(Cl)cccc1NC(=S)NCc1ccc2c(c1)OCO2`, 51.1% (active); under `O=C(CSC(=S)N1CCOCC1)c1ccccc1`, 0.137% (inactive).

`CN(Cc1nc2ccc(F)cc2[nH]1)Cc1nc(CC2CC2)no1`: the inhibition was -5.2% (inactive). Under `COc1ccc(C)cc1NC(=O)CSc1nnc(CC(=O)Nc2ccccc2F)n1C` stands -5.79% (inactive). Consider `COc1ccc(CCNC(=O)c2ccc3c(c2)NC(=O)C(N2CCOCC2)S3)cc1OC` (stereo not drawn), for which the inhibition is -1.17% (inactive). As for `COc1cc(OC)cc(-c2c(C#Cc3ccsc3)c3cc(-c4ccc(OC)cc4F)ccc3n2C)c1`, the inhibition is 2.79% (inactive). In the case of `Cc1ccc(S(=O)(=O)NCCC(=O)NCc2ccc(Cl)cc2)cc1C`, the inhibition was 66.1% (active). Under `N#CC1(Nc2ccc(-c3ccc(Cl)cc3)cc2)CCCC1` stands -1.39% (inactive). In the case of `CCOC(=O)c1ccccc1NC(=O)CSc1nc2c(sc(=S)n2CC)c(=O)[nH]1`, the inhibition is -5.33% (inactive).

`O=C(CSc1nc2ccccc2c(=O)n1Cc1ccc(F)cc1)NCC1CCCO1` (stereo not drawn): the inhibition is 0.714% (inactive). Regarding `O=C(Nc1ccccc1)Oc1cccc2cccnc12`, the inhibition was -4.21% (inactive). With `CC(C)/C=N/NC(=O)c1cc(Br)ccc1O`, the inhibition is -1.22% (inactive). Under `CCN(CC(=O)NCc1ccc(Cl)cc1)C(=O)c1c(C)noc1C` stands -2.21% (inactive); under `Cc1[nH]c2c(C(=O)N3CCCC(CCC(=O)NCc4ccccc4F)C3)cccc2c1C` (stereo not drawn), 46.8% (active). As for `COc1ccc(-c2ccc3c(c2)C2CC3CCN2CCC#N)cc1` (stereo not drawn), the inhibition was -7.19% (inactive). Under `COc1cccc(-n2c(SCC(=O)NC3CCS(=O)(=O)C3)nc3ccccc3c2=O)c1` (stereo not drawn) stands -4.98% (inactive); under `C[C@H](NC(=O)c1ccccc1)C(=O)OCC(=O)c1c[nH]c2ccccc12`, -2.85% (inactive).

Regarding `COc1cc(OC)cc(-c2nnc(N(C)C(=O)c3ccncc3)s2)c1`, the inhibition was -5.84% (inactive). Under `Cn1cccc1/C=C1\SC(=O)N(CC(=O)Nc2ccc(F)cc2)C1=O` stands -5.97% (inactive).

In the case of `O=C(Nc1cc(S(=O)(=O)Nc2ccc(Cl)cc2)ccc1O)c1ccc(F)cc1F`, the inhibition is -2.45% (inactive).

Consider `COc1ccc(Cl)cc1NC(=O)C1CC(=O)N(c2ccc(F)cc2)C1` (stereo not drawn), for which the inhibition was -7.15% (inactive). Under `O=C(Nc1nnc(-c2ccccc2)o1)c1cccc(S(=O)(=O)N2CCOCC2)c1` stands 7.28% (inactive); under `Cc1ccc(OCC(=O)Nc2ccc(C(=O)O)cc2NC(=O)COc2ccc(C)c(C)c2)cc1C`, 56.8% (active); under `O=C(NCCc1c[nH]c2ccc(Cl)cc12)c1ccc([N+](=O)[O-])cc1`, -7.41% (inactive). As for `CC(OC(=O)CCCOc1ccccc1)C(=O)Nc1ccc(Cl)cn1` (stereo not drawn), the inhibition is -3.1% (inactive).

Turning to `COC1=CC(=O)OC(c2ccc(OC)cc2)C1` (stereo not drawn), the inhibition was 45% (active). Turning to `CC1(c2ccc3ccccc3c2)NC(=O)NC1=O` (stereo not drawn), the inhibition was -8.76% (inactive). Under `Cc1cccc(C(=O)N[C@H](C(=O)NCc2cccs2)C(C)C)c1` stands -0.924% (inactive); under `Cc1cc(C)c(C#N)c(N2CCC(C(N)=O)CC2)n1`, 47.5% (active). Under `CCOc1ccc(NC(=O)CN(C)C(=O)CSc2ccccc2)cc1OCC` stands -0.51% (inactive); under `Cc1cn(C2CC(O)C(CO)O2)c(=O)n(CCCc2ccccc2)c1=O` (stereo not drawn), -2.38% (inactive).

With `O=C1NC[C@@H](c2ccccc2)OC(=O)[C@H](Cc2ccc(F)cc2)CC/C=C/C[C@H]1CC(=O)N(CCO)Cc1ccccc1`, the inhibition is -2.15% (inactive).

`O=C(NC1CCCC1)C1CC(=O)N(c2ccc(F)cc2)C1` (stereo not drawn): the inhibition is 53.1% (active). Under `Cc1cc(-n2nc(C)cc2C)n2ncc(-c3ccccc3)c2n1` stands -1.01% (inactive). Under `COc1ccc(OCC(=O)N2CCN(C(=O)COc3ccccc3)CC2)cc1` stands -1.31% (inactive); under `COc1ccc(-c2ccc3c(c2)[C@@H]2C[C@H](N(C)S(=O)(=O)c4ccccc4)[C@H]([C@H](C)O)C(=O)N2CC3)cc1`, -5.77% (inactive).

As for `Cc1cc(C)c2c(-n3cccc3)c(NC(=O)OCc3ccccc3)sc2n1`, the inhibition was -1.91% (inactive). With `COc1ccc(Cn2cc(CN3CCS(=O)(=O)N(Cc4ccc(-c5cccc(Cl)c5)cc4)C(C)C3=O)nn2)cc1` (stereo not drawn), the inhibition is -4.3% (inactive). Under `COc1cc(C(=O)CCc2ccc3c(c2)OCO3)cc(OC)c1OC` stands -5.96% (inactive); under `Cc1ccc(NC(=O)CCC(=O)N2CCC(c3ccccc3)=N2)cc1S(=O)(=O)N1CCCCC1`, -3.11% (inactive). `Oc1[nH]c2ccccc2c1N=Nc1c(F)c(F)c(F)c(F)c1F`: the inhibition was -3.27% (inactive).

In the case of `OCCC1CN(Cc2ccc3nsnc3c2)CCN1C1CCCCC1` (stereo not drawn), the inhibition is 77% (active). `COC(=O)[C@]1(Cc2ccccc2)N[C@H](CN(C)S(=O)(=O)c2ccc(F)cc2)[C@@H]2C(=O)N(Cc3ccccc3)C(=O)[C@@H]21`: the inhibition was -4.16% (inactive).

On to `O=C(CNC(=O)c1ccc(F)cc1)c1ccccc1`, for which the inhibition is -6.34% (inactive). Take `O=C(c1cc(S(=O)(=O)N2CCOCC2)ccc1Cl)N1CCOCC1`: the inhibition was -1.76% (inactive). Under `COc1cccc(CNC(=O)CCC2CCCN(C(=O)c3ccoc3C)C2)c1` (stereo not drawn) stands 56.3% (active). `Cc1cccc(OCC(O)CN2CCN(S(=O)(=O)c3ccc(C)cc3C)CC2)c1` (stereo not drawn): the inhibition was 1.68% (inactive). With `C=CCNc1cnn(-c2ccc(C)cc2)c(=O)c1Cl`, the inhibition is 82% (active).

The record behind these values is PubChem BioAssay AID602252 (Broad Institute, 2012).
